High-throughput results as filed in PubChem BioAssay.
An excerpt weighted towards active compounds, which were near 2.2% of everything screened.
p53 PUMA act – re-activators of the mutant p53 pathway. SW480 PUMA-promoter luciferase, p53 mutant reactivation. activation, % at 9.98 µM. 28,000 compounds, 1.5% hits; in the data active means activation above about 52%
ID4 binder – ID4 (human) binding. P47928. small molecule microarray, Flag-ID4 binding, fluorescence F/B. calls only. 31,000 compounds, 1.2% hits. AID 624137; call rule not given here;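 further: a binder raises fluorescence above local background on the spot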
Target sequence (P47928 whole entry, looked up): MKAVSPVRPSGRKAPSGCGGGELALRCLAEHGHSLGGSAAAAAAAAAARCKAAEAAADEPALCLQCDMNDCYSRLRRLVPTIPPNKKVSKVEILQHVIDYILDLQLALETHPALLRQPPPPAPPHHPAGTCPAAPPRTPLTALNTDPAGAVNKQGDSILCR
An asterisk follows results filed as active; i = inactive; x = not tested or not shown; + = active, no number.

SMILES	p53 PUMA act	ID4 binder
COc1ccc(OC(C)C(=O)NCC2CCCO2)cc1 (stereo not given)	-4.1	i
CC(=O)NCCCC[C@@H]1NC(=O)[C@H]2C[C@@H](C(=O)NCCCCCCN(C)C)[C@@H](c3cccc(OCCO)c3)N2C1=O	x	i
Cc1cc(Cl)ccc1OCC(=O)Nc1cccc(NC(=O)c2ccccc2C)c1	57.2*	i
CNc1nc(Oc2ccc(=O)[nH]n2)nc(N2CCOCC2)n1	10.5	i
O=C(Nc1ccccc1C(=O)NCc1ccco1)c1ccccc1Cl	-0.3	i
CCCN(C)C[C@@H]1Oc2cc(C#CCN(C)C)ccc2S(=O)(=O)N([C@@H](C)CO)C[C@@H]1C	x	i
CN1CCN(C(=O)c2nc3ccc(Cl)cc3[nH]2)CC1	56.7*	i
COc1ccc(-c2nnc(SCC(N)=O)n2-c2ccccc2)cc1	8.3	i
OC(COc1ccc(Cl)cc1)CSc1ccccn1 (stereo not given)	77.7*	i
C=CCNC(=O)[C@@H]1[C@H]2C(=O)O[C@H](c3ccccc3)[C@H](c3ccccc3)N2[C@H](c2ccc(O)cc2)[C@@]12C(=O)Nc1ccc(C#CCC(C(=O)OC)C(=O)OC)cc12	x	i
CC(C)n1cnc2c(Nc3cccc(Cl)c3)nc(NCCO)nc21	5.1	x
Cc1ccc(S(=O)(=O)N2CCCC(C(=O)Nc3ccc4c(c3)OCCO4)C2)cc1 (stereo not given)	-2.2	i
Cc1cc2nc(-c3ccc(C)c(NC(=O)COc4ccc([N+](=O)[O-])cc4)c3)oc2cc1C	66.3*	i
COc1ccc(CN(C)C[C@H]2Oc3ccc(NC(=O)Nc4ccc(OC)cc4)cc3CC(=O)N([C@H](C)CO)C[C@H]2C)cc1	13.0	i
COc1ccc(CN(C)C[C@@H]2Oc3c(NC(=O)Nc4ccc5c(c4)OCO5)cccc3C(=O)N([C@@H](C)CO)C[C@H]2C)cc1	23.3	i
C[C@@H]1CN([C@@H](C)CO)C(=O)c2cc(NC(=O)CCCN(C)C)ccc2O[C@@H](C)CCCCO[C@@H]1CN(C)S(=O)(=O)c1cn(C)cn1	3.0	+
Brc1ccc(-c2cnc3ccccc3n2)s1	74.3*	i
CC(C(=O)O)c1ccc(C(=O)c2cccs2)cc1 (stereo not given)	x	i
CCc1ccc(C(Nc2ccccn2)c2cc(Cl)c3cccnc3c2O)cc1 (stereo not given)	-78.9	i
O=C(CSc1nc2ccc(NC(=O)c3ccccc3F)cc2s1)c1cccc([N+](=O)[O-])c1	75.7*	i
O=C(CSc1nc(-c2ccc(Cl)cc2)cc(C(F)(F)F)n1)Nc1ccc(F)cc1	-28.2	i
Cc1ccccc1-c1nc2cc(NC(=O)COc3ccc(Br)cc3)ccc2o1	74.4*	i
CC(C)CC#Cc1cnc2c(c1)C(=O)N([C@H](C)CO)C[C@@H](C)[C@H](CN(C)C(=O)c1cccc(F)c1)O2	x	i
CCCNC(=O)N(C)C[C@H]1Oc2cc(C#CC(C)(C)O)ccc2S(=O)(=O)N([C@@H](C)CO)C[C@H]1C	-9.4	x
Cc1noc(C)c1NC(=O)N(C)C[C@@H]1OCc2cn(nn2)CCCC(=O)N([C@H](C)CO)C[C@@H]1C	-1.4	i
SMILES	p53 PUMA act	ID4 binder
C[C@@H]1CN([C@@H](C)CO)S(=O)(=O)c2ccc(C#CCN(C)C)cc2O[C@H]1CN(C)CC1CCCC1	x	i
Cc1ccccc1-c1nc2cc(NC(=O)COc3ccc(Cl)cc3)ccc2o1	71.4*	i
O=C(COc1ccc2ccccc2c1Br)NCc1ccco1	85.4*	i
Cc1ccc(O)c(NC(=O)c2nc3ncccn3n2)c1	57.5*	i
C[C@@H](NC(=O)C[C@H]1C[C@@H]2c3cc(N(C)C)ccc3O[C@@H]2[C@@H](CO)O1)c1ccccc1	6.1	i
Cc1ccc(-c2nc3ccccc3o2)cc1NC(=O)COc1ccccc1	-11.2	i
COc1ccccc1CCNC(=O)c1cc(-c2ccccn2)nc2c(C)c(Cl)ccc12	-11.6	i
Cc1ccc2oc(-c3ccc(Cl)c(NC(=O)COc4ccc(C)c(C)c4)c3)nc2c1	-9.3	i
Cc1nonc1OCCNc1cc(N2CCOCC2)ccc1[N+](=O)[O-]	19.9	i
Cc1cc(Cl)ccc1OCC(=O)Nc1cccc(NC(=O)c2ccccc2Cl)c1	37.6	i
c1cc(-c2cnn3cc(-c4ccc(OCCN5CCCCC5)cc4)cnc23)ccn1	-59.6	+
C[C@@H]1CN([C@@H](C)CO)C(=O)c2cc(NC(=O)CCCN(C)C)ccc2O[C@H]1CN(C)S(=O)(=O)c1cccs1	1.0	i
CC(=O)Nc1ccc(OCC(=O)Nc2ccc3c(c2)oc2ccccc23)cc1	37.1	i
O=C1N[C@@H](Cc2ccccc2)C(=O)N2[C@@H]1C[C@@H](C(=O)NCc1ccc(F)cc1)[C@H]2c1ccc(O)cc1	x	+
COc1ccc2c(c1)c(=O)oc1c(C)c(OCC(=O)NCC3CCCO3)ccc12 (stereo not given)	52.4*	i
C[C@@H]1CN([C@@H](C)CO)C(=O)c2cccc(NC(=O)Nc3ccc(C(F)(F)F)cc3)c2O[C@@H]1CN(C)S(=O)(=O)c1cn(C)cn1	11.0	i
NC(=O)CCCc1c[nH]c2ccccc12	78.9*	i
CC(CCC(=O)Nc1ccccc1)C(=O)O (stereo not given)	11.7	i
COc1ccc(OCC(=O)Nc2cc(OC)c(Cl)cc2OC)cc1	81.6*	i
Cc1ccccc1C(=O)Nc1ccc2nc(SCC(=O)Nc3ccc([N+](=O)[O-])cc3)sc2c1	20.0	i
O=C(COc1ccc(CO)cc1)Nc1ccccc1	65.9*	i
CC(C)NC(=O)Nc1cccc2c1O[C@H](CN(C)Cc1ccc(Cl)c(Cl)c1)[C@@H](C)CN([C@H](C)CO)C2=O	-0.9	i
COc1cccc(C(=O)COc2ccc(NC(=O)c3ccccc3C)cc2)c1	0.1	i
C[C@@H]1CCCCO[C@@H](CN(C)S(=O)(=O)c2ccccc2)[C@@H](C)CN([C@@H](C)CO)C(=O)c2cc(N(C)C)ccc2O1	-0.6	i
CC[C@H](CO)Nc1nc(NCc2ccccc2)c2ncn(C(C)C)c2n1	118.8*	i
SMILES	p53 PUMA act	ID4 binder
CC(=O)Nc1ccc(NC(=O)CSc2nnc(-c3ccc(N)cc3)n2C)cc1	3.6	i
O=C(CC1NC(=O)NC1=O)Nc1ccc(F)cc1 (stereo not given)	-1.8	i
CCOC(=O)CSc1ncnc2c1sc1nc3c(cc12)COC(C)(C)C3	-16.7	i
O=C(C[C@H]1C=C[C@@H](NC(=O)c2cccnc2)[C@@H](CO)O1)NCCN1CCCCC1	x	i
COc1ccccc1NC(=O)N(C)C[C@@H]1OCc2cnnn2CCCC(=O)N([C@@H](C)CO)C[C@H]1C	-2.5	+
Cc1ccc(NC(=O)C(=O)NCc2ccccn2)cc1C	94.3*	i
Cc1cc(OCC(=O)Nc2ccccc2[N+](=O)[O-])ccc1Cl	85.9*	i
COc1ccccc1NC(=O)c1c(NC(=O)c2cccnc2)sc2c1CCC(C)C2 (stereo not given)	8.1	i
C[C@@H]1CN([C@H](C)CO)C(=O)c2cc(N(C)C)ccc2O[C@H]1CN(C)Cc1ccccc1	-0.2	i
